From PubChem BioAssay
FEN1 inh = blocks human flap endonuclease 1 | AID 588795 | 390,000 compounds, 0.35% hits | P39748 | Recombinant FEN1 flap cleavage, fluorescence, 15 min | Potency, µM (highest dose often 114 µM), hits mostly inhibitors; also: nearly all actives have a fitted effect of over 65% in size
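FEN1 at 10 nM, compound pretreatment for 15 min (room temperature), 50 nM final substrate to initiate; endpoint reads at 0 and 15 min; DMSO-only plates used as vehicle background.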
Pol eta inh = inhibitors of human DNA polymerase eta. AID 588591. Q9Y253. 390,000 compounds, 1.2% hits. Potency, µM (titrated, usually from 114 µM), most hits filed as inhibitors. recombinant Pol eta, fluorescent DNA replication assay
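Pol eta at 10 nM preincubated with compounds 15 min at room temperature; reaction started with fluorescent substrate (50 nM final) and read kinetically at 0 and 10 min.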
POLB inh = blocks human DNA polymerase beta activity. P06746. Pol beta primer extension/strand displacement, fluorescence kinetic. Potency, µM (doses to about 114 µM), most hits filed as inhibitors. 340,000 compounds, 1.3% hits. AID 485314
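Values derive from four-parameter Hill fits of normalized kinetic data: reads at 0 and 10 min following addition of 50 nM substrate to 10 nM Pol beta preincubated 15 min with compound.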
WRN helicase inh-1 = inhibitors of human WRN helicase; WRN helicase unwinding, fluorescent forked duplex, kinetic; Potency, µM (titrated, usually from 114 µM), hits mostly inhibitors; 360,000 compounds, 0.46% hits; AID 651768; also: nearly all actives have a fitted effect of over 55% in size
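Fluorescence dequenching readout, ex 525 nm/em 598 nm, kinetic mode: forked duplex DNA (100 nM final) with adjacent fluorophore and quencher unwound by WRN (20 nM final) with 2 mM ATP. Compound preincubation 15 min, room temperature.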
POLI inh = inhibitors of human DNA polymerase iota. Pol iota fluorescent replication assay, 10 min. Potency, µM (series often up to 115 µM), actives largely listed as inhibitors. 390,000 compounds, 1% hits. AID 588590
Target sequence (Q9UNA4 whole entry, looked up): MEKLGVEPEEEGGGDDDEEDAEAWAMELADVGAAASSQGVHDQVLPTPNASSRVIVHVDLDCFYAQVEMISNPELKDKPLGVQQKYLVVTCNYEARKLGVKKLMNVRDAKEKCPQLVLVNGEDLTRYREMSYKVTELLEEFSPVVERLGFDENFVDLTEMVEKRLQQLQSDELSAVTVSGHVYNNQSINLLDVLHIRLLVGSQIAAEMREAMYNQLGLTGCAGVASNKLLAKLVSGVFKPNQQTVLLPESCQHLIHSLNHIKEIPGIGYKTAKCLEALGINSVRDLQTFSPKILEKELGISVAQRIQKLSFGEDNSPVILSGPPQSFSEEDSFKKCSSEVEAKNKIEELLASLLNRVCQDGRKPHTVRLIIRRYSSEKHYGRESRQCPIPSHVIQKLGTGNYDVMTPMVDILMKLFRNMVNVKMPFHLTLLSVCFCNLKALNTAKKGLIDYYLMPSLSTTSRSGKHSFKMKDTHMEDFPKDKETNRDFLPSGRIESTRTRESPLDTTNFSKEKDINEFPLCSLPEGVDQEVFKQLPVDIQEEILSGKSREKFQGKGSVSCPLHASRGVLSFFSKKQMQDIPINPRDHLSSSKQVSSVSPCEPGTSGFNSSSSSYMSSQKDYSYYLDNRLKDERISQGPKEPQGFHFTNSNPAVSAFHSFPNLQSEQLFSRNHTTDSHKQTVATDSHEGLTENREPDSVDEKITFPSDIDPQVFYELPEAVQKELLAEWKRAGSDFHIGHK
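Pol iota at 10 nM preincubated 15 min with compounds at room temperature; reaction started with fluorescent substrate, 50 nM final. Fluorescence read kinetically at 0 and 10 min; buffer-only wells as negative control.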
POLK inh = DNA polymerase kappa (human) inhibition. Q9UBT6. purified Pol kappa, fluorescent DNA synthesis assay, 10 min. Potency, µM (highest dose often 107 µM), actives largely listed as inhibitors. 400,000 compounds, 0.53% hits. AID 588579
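First, compounds were pin-transferred onto 10 nM Pol kappa. After 15 min at room temperature, substrate was added to 50 nM final. Fluorescence was then measured kinetically at 0 and 10 min.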
WRN helicase inh-2 = confirmation of human WRN helicase inhibitors. shares compounds with WRN helicase inh-1. WRN helicase DNA unwinding, fluorescence kinetic. Potency, µM (titrated, usually from 57.1 µM), most hits filed as inhibitors. 610 compounds, 63% hits; also: nearly all actives have a fitted effect of over 65% in size
TO DNA binding = counter-screen for WRN helicase inhibitors: DNA binding | shares compounds with WRN helicase inh-1 | 610 compounds, 10% hits | Potency, µM (doses to about 57.1 µM), hits mostly inhibitors | thiazole orange DNA binding displacement, fluorescence | AID 720499;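 also: drop in dye fluorescence marks compound binding to DNA; nearly all actives have a fitted effect of over 60% in size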
BLM helicase inh = BLM helicase inhibition, WRN selectivity check; Potency, µM (titrated, usually from 57.1 µM), usual class: inhibitors; 610 compounds, 60% hits; AID 720503; Recombinant BLM helicase DNA unwinding, red fluorescence; shares compounds with WRN helicase inh-1; also: nearly all actives have a fitted effect of over 60% in size
Hits are given with their value; 0 = inactive; ? = inconclusive; - = no result given; [ ] = remark or other dose. Sampled rows, rich in hits. Any-hit rate of the full collection: about 2.4%. Calls follow the shape of the dose curve; as a rule, active = well fitted curve in the direction sought with a large enough effect; inconclusive = small, poorly fitted or top-dose-only effect, or another doubt; inactive = no such curve, though single readings can be large; an effect the other way counts as inactive or inconclusive.

SMILES	FEN1 inh	Pol eta inh	POLB inh	WRN helicase inh-1	POLI inh	POLK inh	WRN helicase inh-2	TO DNA binding	BLM helicase inh
N[C@H](C(=O)O)[C@H](Cc1ccccc1)C(=O)O	-	-	-	-	-	0	-	-	-
O=S(=O)(Cc1ccccc1)N(O)c1ccccc1	0	0	0	?	0	0	0	0	0
COc1ccc(OC)c(NC(=O)COC(=O)CCc2nc3ccccc3c(=O)[nH]2)c1	0	0	-	?	0	0	?	0	?
COc1ccccc1CCC(=O)O	0	-	-	-	0	0	-	-	-
CCC(C)C(NC(=O)OC(C)(C)C)C(=O)NC1COC2CC(n3ccc(NC(C)=O)nc3=O)OC12 (stereo not drawn)	0	-	-	-	0	0	-	-	-
Cc1ccccc1C(=O)Nc1nnc(S(=O)(=O)N2CCc3ccccc32)s1	0	0	0	-	0	0	-	-	-
COc1ccc2c(c1)c1c(c(=O)n(Cc3ccccc3)c(=O)n1Cc1cccc(Cl)c1)n2C	0	0	0	-	0	0	-	-	-
CCc1sc(C(C2C(=O)CC(C)(C)CC2=O)C2C(=O)CC(C)(C)CC2=O)cc1[N+](=O)[O-]	0	?	?	32µM	?	0	22µM	19µM	22µM
COc1ccc(/C=C2/SC(=S)N(Cc3ccccc3)C2=O)cc1O	0	0	0	0	0	0	-	-	-
ClC(Cl)(c1nnnn1-c1ccccc1)c1nnnn1-c1ccccc1	50µM	0	0	6.3µM	14µM	0	?	0	?
CCOC(=O)c1ccc(NC(=O)CCc2c(C)nc3c(c(C)nn3C)c2C)cc1	0	0	0	-	0	0	-	-	-
Cc1sc2c3ccsc3ccc2[n+]1C	0	0	0	?	0	0	0	0	?
COc1cc(NS(=O)(=O)c2ccc(Nc3nc(-c4ccccn4)cs3)cc2)nc(OC)n1	0	0	0	?	0	0	-	-	-
O=[N+]([O-])c1ccc(C=C2c3ccccc3-c3ccccc32)cc1	0	-	-	-	0	0	-	-	-
CCN1C(=O)/C(=C/c2cn(-c3ccccc3)nc2-c2cccnc2)SC1=S	0	0	-	0	0	0	-	-	-
O=C1Nc2ccc3sc4ccccc4c3c2C1=O	?	?	5.6µM	?	22µM	0	?	24µM	7.6µM
CCOC(=O)c1sc2ccccc2c1S(=O)(=O)Nc1cccc(C(F)(F)F)c1	0	0	0	-	0	0	-	-	-
Cc1ccc(N2C(=O)CS(=O)C(c3ccccc3)C2=O)cc1C (stereo not drawn)	?	0	0	35µM	?	0	?	0	?
CCn1cnc2cc(NCc3ccc(OC)cc3)ccc21	0	0	0	0	0	0	-	-	-
COc1ccc(-c2nnc(Nc3nc4c(OC)cccc4s3)o2)cc1	?	79µM	32µM	45µM	?	35µM	9.6µM	0	7.6µM
COc1cc(C2CC(=O)Nc3c2c(C)nn3-c2nncc(-c3ccccc3)n2)cc(OC)c1OC (stereo not drawn)	?	-	0	-	0	0	-	-	-
CC(NC(=O)COC(=O)/C=C/c1ccc([N+](=O)[O-])cc1)c1ccccc1 (stereo not drawn)	0	0	0	?	89µM	?	0	0	0
C=CCn1c(SCC(=O)c2ccc(O)c(O)c2)nnc1-c1ccccc1OC	0	25µM	?	?	50µM	?	15µM	0	12µM
COCCN1C(=O)/C(=C/c2ccc(OCc3ccc(C(=O)O)cc3)c(OC)c2)SC1=Nc1ccccc1	0	28µM	50µM	?	0	0	27µM	?	27µM
NC(=O)COc1ccc(/C=C2\C(=O)ON=C2c2ccccc2)cc1	0	0	-	40µM	0	0	19µM	?	?
SMILES	FEN1 inh	Pol eta inh	POLB inh	WRN helicase inh-1	POLI inh	POLK inh	WRN helicase inh-2	TO DNA binding	BLM helicase inh
O=C(Nc1ccc(NC(=O)c2cccs2)cc1)c1ccc(Br)o1	0	?	?	?	?	0	?	0	9.6µM
CSCC[C@@H]1NC(=O)[C@@H](NC(=O)[C@H](CCCNC(=N)N)NC(=O)[C@H](CC(C)C)NC(=O)[C@H](CCSC)NC(=O)[C@H](CC(=O)O)NC(=O)[C@H](Cc2ccccc2)NC(=O)[C@@H](N)CC(=O)O)CSSC[C@@H](C(=O)N[C@@H](Cc2c[nH]c3ccccc23)C(=O)N[C@@H](CCC(N)=O)C(=O)N[C@@H](Cc2ccc(O)cc2)C(=O)O)NC(=O)[C@@H]2CCCN2C(=O)[C@H](CCCNC(=N)N)NC(=O)[C@H](Cc2ccccc2)NC(=O)[C@H](C(C)C)NC(=O)[C@H](CCCNC(=N)N)NC(=O)CNC(=O)[C@H](CC(C)C)NC1=O	-	-	-	-	-	0[12 µM]	-	-	-
CN(C)c1nc(Nc2ccc(F)cc2)nc(Oc2ccc(F)cc2)n1	0	0	0	0	0	0	-	-	-
Oc1cc2c(cc1C(c1ccc(Br)cc1)N1CCCC1)OCO2 (stereo not drawn)	0	0	0	45µM	?	0	?	0	?
CCOC(=O)c1ccc(N2C(=O)c3n[nH]c(-c4ccco4)c3C2c2cccc(O)c2)cc1 (stereo not drawn)	0	0	0	-	0	0	-	-	-
O=C(/C=C/c1ccccc1)Nc1sc2c(c1C(=O)O)CCC2	0	0	0	0	?	?	-	-	-
COc1cc(N(C)C)c(OC)cc1/C=C1\Cc2ccccc2C1=O	?	-	-	-	?	0	-	-	-
CSCC[C@H](NC(=O)CN)C(=O)N[C@@H](CC(=O)O)C(=O)N[C@@H](CO)C(=O)N[C@@H](CC(C)C)C(=O)N[C@@H](C)C(=O)N[C@@H](Cc1ccccc1)C(=O)N[C@@H](CO)C(=O)NCC(=O)NCC(=O)N[C@@H](CC(C)C)C(N)=O	-	-	-	-	-	0	-	-	-
CCCCCCCCCC[Si](C)(C)CCC(=O)N[C@@H](Cc1ccc(C)cc1)c1ccccc1	0	-	-	-	0	0	-	-	-
CCCCCCCCCCCC(=O)OCC(O)CO (stereo not drawn)	-	-	-	-	-	0	-	-	-
CCC(Sc1nc2ncccc2o1)C(=O)Nc1ccc(OC)c(OC)c1 (stereo not drawn)	0	0	0	-	0	0	-	-	-
COc1cc(N=Nc2cccc(S(N)(=O)=O)c2)c2ccccc2c1N	45µM	?	?	?	?	0	?	?	?
O=C(NCc1ccccc1)C1=C[C@@H](c2ccc3c(c2)OCO3)C[C@@H](OCCCCO)O1	0	0	-	0	0	0	-	-	-
O=C(CSc1nnc(-c2cnccn2)n1Cc1ccco1)c1ccc(Cl)cc1	0	0	0	?	?	0	0	0	0
CC[n+]1c(/C=C/C=C/N(C(C)=O)c2ccccc2)sc2ccccc21	?	?	0	50µM	?	0	24µM	0	0
COc1ccc(NC(=O)/C(Cl)=C(/Cl)S(=O)Cc2ccccc2)cn1 (stereo not drawn)	0	0	0	32µM	32µM	0	?	0	0
CCCCCCCCCCCCCCCCSCC(COC)COP(=O)([O-])OCC[N+](C)(C)C (stereo not drawn)	-	-	-	-	-	0	-	-	-
COc1ccc(OC)c(NC(=O)CSC2=C(C#N)C(c3ccco3)C3=C(CCCC3=O)N2)c1 (stereo not drawn)	0	0	0	0	0	0	-	-	-
CCn1c(CSc2n[nH]c(N)n2)nc2cc(C(=O)O)ccc21	0	?	?	89µM	50µM	0	24µM	0	24µM
